Screening data as filed in PubChem.
In the library only some 19% were active in any assay of this set; here they are far more common.
HT1080-NT tox: qHTS for induction of synthetic lethality in tumor cells producing 2HG: qHTS for the HT-1080-NT fibrosarcoma cell line; AID 686970, 2013; Potency, µM (series often up to 46.1 µM), for the others: at the highest dose activity, negative = less viability, most hits filed as cytotoxic; HT-1080-NT fibrosarcoma viability, CellTiter-Glo ATP luminescence, 48 h; hit rate 1.6% among 360,000;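 note: NT is the 2HG producing partner of a matched IDH1 knockdown line; potency is the fitted concentration of half-maximal effect; 0% = DMSO-treated cells and -100% = media-only wells without cells; nearly all actives have a fitted effect of over 55% in size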
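HT-1080-NT; 750 cells/well; 5% FBS RPMI; 48 h compound, 37 degrees C; CellTiter-Glo luminescence; curve fitting and curve-class assignment.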
DT40 TDP1 no CPT: qHTS for Inhibitors of human tyrosyl-DNA phosphodiesterase 1 (TDP1): qHTS in cells in absence of CPT | Potency, µM (titrated, usually from 46.2 µM), inactives show top-dose activity change, negative = growth inhibition, actives largely listed as inhibitors | DT40 Tdp1-/- hTDP1 cells, no CPT, ATP luminescence, 48 h | hit rate 15% among 420,000; note: potency is the fitted concentration of half-maximal effect; nearly all actives have a fitted effect of over 55% in size
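DT40 Tdp1-/-;hTDP1 cells, no CPT (DMSO vehicle only), 400 cells/well; compounds pin-transferred; ≥48 hr, 37 °C; CellTiter-Glo 30 min RT dark, luminescence read.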
DT40 TDP1 CPT: qHTS for Inhibitors of human tyrosyl-DNA phosphodiesterase 1 (TDP1): qHTS in cells in presence of CPT | chicken DT40 Tdp1-/-;hTDP1 cells + 20 nM CPT, ATP luminescence, 48 h | Potency, µM (series often up to 46.2 µM), inactives show top-dose activity change, negative = growth inhibition, hits mostly inhibitors | hit rate 12% among 420,000; note: potency is the fitted concentration of half-maximal effect; nearly all actives have a fitted effect of over 55% in size
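Cell growth measured by CellTiter-Glo luminescence after a minimum 48 h, 37 C compound exposure with 20 nM CPT in Tdp1-knockout DT40 cells stably expressing hTDP1, seeded 400/well; qHTS titration format.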
HT1080 IDH1KD tx: qHTS for induction of synthetic lethality in tumor cells producing 2HG: qHTS for the HT-1080-IDH1KD cell line | HT-1080 IDH1 knockdown viability, ATP luminescence, 48 h | hit rate 2% among 360,000 | Potency, µM (highest dose often 46.1 µM), for inactives: top-dose activity, negative = toxicity, most hits filed as cytotoxic;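 note: potency is the fitted concentration of half-maximal effect; 0% = DMSO wells and -100% = cell-free medium wells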
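After a 2 h attachment period, IDH1KD HT-1080 cells took pin-transferred compound for 48 h at 37 °C; ATP-based luminescence after 10 min room-temperature reagent incubation reported viability.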
IL1B secr inh: qHTS for Inhibitors of Inflammasome Signaling: IL-1-beta AlphaLISA Primary Screen; THP-1 LPS/ATP IL-1B secretion, AlphaLISA, 16 h; stronger effect = lower value; hit rate 4.7% among 360,000; activity change, % at 57.5 µM; in the data active = activity change below about -50%; inconclusive = mostly about -30% to -49%
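THP-1 cells pretreated 1 hr with compounds (up to 57.5 uM final), then stimulated with LPS (250 ng/mL final) plus ATP (1.25 mM final); secreted IL-1B measured by AlphaLISA after 16 hr, decreased signal indicating inhibition.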
* hit, by the source's call; i = inactive; ? = inconclusive; nt = no result shown. Unless noted, calls come from the whole dose curve; as a rule, active = well fitted curve in the direction sought with a large enough effect; inconclusive = small, poorly fitted or top-dose-only effect, or another doubt; inactive = no such curve, though single readings can be large; an effect the other way counts as inactive or inconclusive. Unless noted, % is set by controls: 0 for no effect and ±100 for the full control effect.

SMILES	HT1080-NT tox	DT40 TDP1 no CPT	DT40 TDP1 CPT	HT1080 IDH1KD tx	IL1B secr inh
Cc1ccc(OCCCCN2CCCCC2)c(C)c1	-2%	2%	7%	0%	-11
COc1ccc(/C=C(/C#N)C(=O)Nc2cccnc2)cc1OC	11%	8%	12%	23%	0
COCCNCc1nc2sc(C)c(-c3ccccc3)c2c(=O)[nH]1	6%	?	?	-2%	-3
COc1cccc(OC)c1C(=O)OCC(=O)N(c1ccccc1)C1CCCCC1	-6%	8.2µM*	15µM*	-15%	-4
Cc1nc(Br)c(Br)c(C)c1Br	4%	1%	1%	0%	-5
CC[C@]12c3[nH]c4cc(-c5ccco5)ccc4c3CCN1C(=O)[C@@H](CC(=O)NC(C)(C)C)C[C@@H]2C(=O)N1CCN(C(=O)C2CC2)CC1	0%	21µM*	15µM*	-2%	-11
CCCCn1c(N)c(N(Cc2ccccc2OC)C(=O)C(C)C)c(=O)[nH]c1=O	-1%	-6%	-4%	0%	i
COC(=O)c1cc2sc(Cl)cc2n1CC(=O)Nc1cccc(SC)c1	0%	-27%	-29%	-23%	-7
O=C(OCc1cc(=O)n2nc(-c3cccs3)sc2n1)c1ccc(Cl)cc1	nt	-16%	-13%	nt	nt
O=C(Nc1cccc2ccccc12)C12CC3CC(C1)CC(n1cnc([N+](=O)[O-])n1)(C3)C2	-11%	26µM*	23µM*	-9%	-10
CSc1ncc(Cl)c(C(=O)Nc2cccc(Cl)c2)n1	-4%	?	-17%	8%	30
Cc1ccc(CNC(=O)C2CCCN(S(=O)(=O)c3cn(C)cn3)C2)cc1 (configuration not stated)	nt	-6%	17%	nt	nt
Cc1ccc(-c2csc(N3CCC(NS(=O)(=O)c4ccc5c(c4)OCCO5)CC3)n2)cc1	-20%	15µM*	?	-29%	-27
CCNc1ncc2nc(-c3ccccc3)c(=O)n(CCC#N)c2n1	nt	10%	-3%	nt	nt
CN(C)CCCN(C(=O)c1ccc(S(=O)(=O)N2CCc3ccccc32)cc1)c1nc2ccc(F)cc2s1	-8%	?	?	?	-81*
COc1ccc(Cc2nc3ccccc3[nH]2)cc1OC	-2%	-28%	-16%	-10%	19
Cc1ccc(C)c(NC(=O)CCCN2C(=O)C(c3ccccc3)Oc3cccnc32)c1 (configuration not stated)	nt	23µM*	18µM*	nt	nt
Cc1ccc(C)c(NC(=S)Nc2cccnc2)c1	11%	5%	33%	10%	-11
O=C(Nc1ccccc1)c1cn(-c2ccccc2)nc1-c1ccccc1	nt	16µM*	?	nt	nt
Cc1cccc(-c2cc(C(=O)N3CCCc4ccccc43)c3ccccc3n2)c1	-1%	?	23µM*	-6%	-29
COc1ccccc1-c1cccc([C@@H]2C[C@H]3[C@@H](CN2)CON3C)c1	1%	-10%	-13%	9%	0
COc1cc(C(C(=O)NC2CCCCC2)N(CCN2CCOCC2)C(=O)C2COc3ccccc3O2)cc(OC)c1OC (configuration not stated)	?	-25%	7%	22%	-2
O=C(CN1CCCCCC1)Nc1nc2ccccc2s1	16%	-1%	16%	11%	-3
CCCc1cc(=O)[nH]c(SCC(=O)Nc2cc(S(=O)(=O)N(CC)c3ccccc3)ccc2Cl)n1	-27%	?	-20%	?	3
C/C(Cl)=C/Cn1c(SC(C)C)nc2c1c(=O)[nH]c(=O)n2C	0%	16µM*	?	-1%	14
SMILES	HT1080-NT tox	DT40 TDP1 no CPT	DT40 TDP1 CPT	HT1080 IDH1KD tx	IL1B secr inh
COc1ccc2c(c1)c1c(c(=O)n(-c3ccc(OC)c(OC)c3)c(=O)n1Cc1ccccc1F)n2C	nt	-17%	-15%	nt	nt
COc1cc(C(=O)N2CC(=O)Nc3ccccc32)cc(OC)c1OC	?	8.2µM*	8.2µM*	?	63
C=CCN(c1ccc(OC)cc1)S(=O)(=O)c1ccc(Cl)c(C(=O)OCC(=O)c2c(N)n(C)c(=O)n(C)c2=O)c1	1%	?	?	3%	-8
COc1ccc(CCNC(=O)CCc2cn(Cc3ccccc3Cl)c3ccccc23)c(OC)c1	nt	16µM*	?	nt	nt
CCCNC(=O)N1CCN(c2nc(C(C)C)c3c(c2C#N)CC(C)(C)OC3)CC1	-6%	-63%	29µM*	-13%	-10
C[C@H]1C(c2ccc(F)cc2)=NN(c2ccccc2)[C@@H]1CO	-5%	-2%	18µM*	-2%	0
Cn1c(N2CCCC2)nc2c1c(=O)n(Cc1ccc(Cl)cc1)c(=O)n2C	-12%	?	?	-8%	-17
CCOC(=O)N1CCN(C(=O)CN(c2cccc(Cl)c2)S(=O)(=O)c2ccccc2)CC1	nt	?	-6%	nt	nt
COc1cc(/C=C/C(=O)c2ccc(NS(=O)(=O)c3ccc(C)cc3)cc2)cc(OC)c1O	?	?	?	?	-103*
C/C(=N\OCC(=O)OCC(=O)NC(=O)c1ccccc1)c1ccc2c(c1)OCO2	1%	-13%	2%	2%	22
CCN(CC)S(=O)(=O)c1ccc2c(c1)N(CC(=O)NCCCN1CCN(c3cc(C)ccc3C)CC1)C(=O)CO2	nt	4.6µM*	2.6µM*	nt	nt
CCCCNC(=O)c1cn(CC)c2cc(N3CCN(C)CC3)c(F)cc2c1=O	10%	-28%	-6%	6%	9
CCOc1ccc(-n2c(-c3ccc(Cl)cc3)c[n+]3c2SCC3)cc1	-10%	2.1µM*	1.8µM*	23µM*	-86*
CCCCNc1c(-c2ccc(OC)c(SC(C)CC)c2)nc2cc(C)ccn12 (configuration not stated)	21µM*	15µM*	16µM*	23µM*	-85*
COc1cc(/C=C/C(=O)c2ccccc2O)cc(OC)c1OC	?	?	-30%	?	-98*
COc1ccc(N2CCN(C(=O)CSc3nnc4n3C(C)(C)Cc3ccccc3-4)CC2)cc1	6%	21µM*	?	2%	-13
